PubChem BioAssay (NCI)
Compounds without any hit were thinned out: in the full panel of roughly 83,000, 20% have a hit.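 Plates (96-well) were seeded with cells, treated with compound at one concentration, and incubated for 48 hours before percent growth was determined.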 Unmarked numbers belong to inactive results. The source made the active and inactive calls. How the source made its calls: active means growth percent below 10; inactive means the rest.

Experiments:
Assay in all cases: NCI-60 one-dose screen, 48 h (100 = growth as untreated, 0 = no growth, -100 = all killed)
Settings in all cases: 10 µM
NCI-H23 lung = test system: NCI-H23 lung
NCI-H226 lung = test system: NCI-H226 lung
NCI-H460 lung = test system: NCI-H460 lung
HOP-92 NSCLC = test system: HOP-92 NSCLC
NCI-H522 lung = test system: NCI-H522 lung
A549/ATCC NSCLC = test system: A549/ATCC NSCLC
786-0 renal = test system: 786-0 renal
COLO 205 colon = test system: COLO 205 colon

| SMILES | growth (NCI-H23 lung) | growth (NCI-H226 lung) | growth (NCI-H460 lung) | growth (HOP-92 NSCLC) | growth (NCI-H522 lung) | growth (A549/ATCC NSCLC) | growth (786-0 renal) | growth (COLO 205 colon) |
| --- | --- | --- | --- | --- | --- | --- | --- | --- |
| COc1ccc(-c2nn(-c3cccc(Cl)c3)cc2C=C(C#N)C#N)cc1 | -45.2% (active) | 25.4% | 1.56% (active) | 11% | -12.1% (active) | 19.1% | -8.39% (active) | -9.68% (active) |
| COc1ccc(-c2nn(-c3cccc(Cl)c3)cc2-c2nc(N)[nH]c(=O)c2C#N)cc1 | 42.7% | 67.3% | 92.2% | 71.2% | 49.6% | 85.1% | 57.2% | 107% |
| Cc1cn(-c2cccc(NC(=O)c3ccc(C)c(Nc4nccc(-c5cccnc5)n4)c3)c2)cn1 | 32.2% | -43% (active) | -13% (active) | -13% (active) | -17.7% (active) | 10.7% | -52.2% (active) | 11% |
| Cc1cc(CC(C)CC(C)(C)C)n(O)c(=O)c1 (configuration not stated) (tested in a mixture with another compound) | 14.6% | 14.1% | 3.41% (active) | 73.6% |  | 20.2% | 29% | 95.5% |
| C#C[C@]1(O)CCC2C3CCc4cc(OC5CCCC5)ccc4C3CC[C@@]21C (some centres not stated) | 76.6% | 91.6% | 49.8% | 99.6% |  | 65.9% | 73.5% | 49.3% |
| Cc1nc2n(c(=O)c1CCN1CCC(c3noc4cc(F)ccc34)CC1)CCC[C@@H]2O | 92.1% | 99.6% | 105% | 97.9% |  | 99.3% | 107% | 96.7% |
| COc1ccc(-c2nn(-c3cccc(Cl)c3)cc2-c2cc(-c3ccccc3)nc(N)n2)cc1 | 42.2% | 69.3% | 31.6% | 69.2% | 45.8% | 61.1% | 60.1% | 35.8% |
| CC1=CC2C(C(O)CC3(C)C2CC(C)C32OCOC23COCO3)C2(C)C/C(=C/O)C(=O)C=C12 (configuration not stated) | -0.378% (active) | 78.4% | 7.96% (active) | 94.1% | -26.7% (active) | 41.8% | 58.8% | -14.4% (active) |
| CO[C@H]1CC(O[C@@H]2/C(C)=C/C[C@@H]3C[C@@H](C[C@]4(C=C[C@H](C)[C@@H](C5CCCCC5)O4)O3)OC(=O)[C@@H]3C=C(C)[C@@H](O)[C@H]4OC/C(=C\C=C\[C@@H]2C)[C@]43O)O[C@@H](C)C1O[C@H]1C[C@H](OC)[C@@H](O)[C@H](C)O1 (some centres not stated) | -63.7% (active) | -85.8% (active) | -86.7% (active) | -82.9% (active) |  | -79.7% (active) | -80.3% (active) | -64.7% (active) |
| CCC1NC(=O)c2cc(S(N)(=O)=O)c(Cl)cc2N1 (configuration not stated) | 108% | 102% | 114% | 91.2% |  | 104% | 116% | 109% |
| CN1CCN(C2=Nc3ccccc3Oc3ccc(Cl)cc32)CC1 | 105% | 111% | 105% | 80.4% |  | 94.8% | 87.4% | 96.9% |
| OC[C@H]1OC([S-])[C@H](O)[C@@H](O)[C@@H]1O.[Au+] (some centres not stated) | 77.2% | 103% | 110% | 75.6% |  | 95.7% | 87.3% | 114% |
| CCN1CC(CCN2CCOCC2)C(C(c2ccccc2)c2ccccc2)C1=O (configuration not stated) | 105% | 97.3% | 108% | 98.9% |  | 101% | 114% | 110% |
| COc1ccccc1-n1c(-c2csc(NC(C)=O)n2)n[nH]c1=S | 93.1% | 96.7% | 109% | 96% | 82.5% | 100% | 97.2% | 115% |
| Nc1cc(-c2ccncc2)c[nH]c1=O | 102% | 103% | 110% | 90.9% |  | 106% | 103% | 113% |
| COc1ccc(-c2nn(-c3cccc(Cl)c3)cc2-c2c(C#N)c(=O)n3[nH]c(-c4ccccc4)nc3c2C#N)cc1 | 81.1% | 88% | 105% | 93.3% | 72.4% | 98.9% | 89.4% | 123% |
| C[N+]1(CCCCC[N+]2(C)CCCC2)CCCC1 | 105% | 83.8% | 94.7% | 74.6% |  | 76.2% | 118% |  |
| CCc1cc(Cl)c(OC)c(C(=O)NCC2CCCN2CC)c1O (configuration not stated) | 85.5% | 94.7% | 104% | 65.8% |  | 95.6% | 97.8% | 103% |
| C[C@H]1[C@H](OC(=O)CCC(=O)O)O[C@@H]2O[C@]3(C)CC[C@H]4[C@H](C)CC[C@@H]1[C@@]24OO3 | 19.9% | 59.5% | 25.5% | 41.6% |  | 42% | 33.5% |  |
| COc1ccc(-c2nn(-c3cccc(Cl)c3)cc2/C=C2\NC(=S)N(c3ccc(Cl)cc3)C2=O)cc1 | -7.88% (active) | -42.5% (active) | 11% | 29.3% | -37.7% (active) | 18.8% | 46.6% | 36.9% |
| O=C1CCn2c1c(O)c1ccccc1c2=O | 99.5% | 101% | 105% | 95.4% | 112% | 100% | 105% | 123% |
| COc1ccc(-c2nn(-c3cccc(Cl)c3)cc2-c2cc(-c3cccs3)[nH]c(=S)n2)cc1 | 15.7% | 58.9% | 43.8% | 94% | 46.5% | 39.7% | 38.4% | 52.4% |
| CCCCc1oc2ccccc2c1C(=O)c1cc(I)c(OCCN(CC)CC)c(I)c1 | -38.9% (active) | -36% (active) | -76.7% (active) | -68.7% (active) |  | 9.9% (active) | -90.5% (active) |  |
| CCn1c(CSc2nc3ccccc3c(=O)n2CCc2ccccc2)n[nH]c1=S | 65.6% | 78.1% | 96.5% | 85.9% |  | 84.6% | 81.7% | 105% |
| O=C1Cc2cc(CCN3CCN(c4nsc5ccccc45)CC3)c(Cl)cc2N1 | 102% | 99.5% | 103% | 64.9% |  | 95.4% | 106% | 109% |
